# Results taken from PubChem BioAssay AID651821 (The Scripps Research Institute Molecular Screening Center, 2012).
# The campaign covered roughly 370,000 compounds. About 4,700 (1.3%) were called active.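 How the source made its calls: active means inhibition above the plate cutoff, the mean of all test compounds on that plate plus 3 SD (cut at about 35% in these data); inactive means the rest.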 For the sample, actives were picked, then their nearest neighbours and some compounds at random.
# Test: small molecules binding CAG repeat RNA – biochemical, fluorescence, primary screen (AID 651821);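 further: 0% = DMSO alone and 100% = 100 µM mitoxantrone as full dye displacement; higher means more dye released from RNA so lower well fluorescence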
# Conditions: r(CAG) RNA repeat, TO-PRO-1 dye displacement fluorescence; at 3 µM; active compounds read high
row,SMILES,inhibition
1,COC1=C[C@H](C(=O)NCCNC(C)=O)[C@H](C)[C@@H](c2ccccc2)CC1=O,7.1% (inactive)
2,C[C@H]([C@@H](O)[C@@H](O)[C@@H](C)C(C)(C)C)[C@H]1CC[C@H]2C3CC[C@H]4C[C@H](OS(=O)(=O)O)[C@@H](OS(=O)(=O)O)C[C@]4(C)[C@H]3CC[C@]12C (stereo not given in full),88.4% (active)
3,Cc1ccc(NC(=O)CC2S/C(=N/N=C3\CCCc4ccccc43)NC2=O)cc1 (stereo not given),42.2% (active)
4,Cc1ccc(NC(=O)Cc2cccc(F)c2)c(S(=O)(=O)N2CCOCC2)c1,-0.87% (inactive)
5,Cc1ccc(-c2csc(NCCc3nc4cc(Cl)c(Cl)cc4n3CCOCCO)n2)cc1,17.1% (inactive)
6,COCC(C)NC(=O)COc1nncc2ccccc12 (stereo not given),-0.71% (inactive)
7,O=C(NS(=O)(=O)c1cccs1)[C@H]1O[C@@H](n2ccc(=O)[nH]c2=O)[C@H](O)[C@@H]1O,1.16% (inactive)
8,O=C(OC12CCCN(C1)/C(=C/c1ccccc1)C2)c1ccco1 (stereo not given),3.14% (inactive)
9,CCc1nn(CCCC(=O)NC(C)c2ccccc2)c(=O)c2cc3occc3n12 (stereo not given),-1.26% (inactive)
10,O=C(C1CCN(S(=O)(=O)c2ccccc2)CC1)N1CCN(C2CCCCC2)CC1,2.76% (inactive)
11,Cc1ccc(N(CCC(=O)O)S(=O)(=O)c2cccc(C(F)(F)F)c2)cc1,5.06% (inactive)
12,COc1ccc(C(=O)C(C)OC(=O)c2cccc(S(=O)(=O)Nc3c(C)n(C)n(-c4ccccc4)c3=O)c2)cc1 (stereo not given),7.06% (inactive)
13,CCOc1ccccc1Nc1nnc(SCc2ccc(C(=O)OC)o2)s1,0.96% (inactive)
14,O=C(O)C(=Cc1ccccc1[N+](=O)[O-])c1ccccc1,-2.74% (inactive)
15,Cc1ccccc1CSc1nnc(-c2ccccc2)c(=O)[nH]1,6.58% (inactive)
16,Cc1c(Cl)cccc1NC(=O)CCC(=O)N/N=C/c1ccco1,-4.6% (inactive)
17,CC(=O)OC12CCCN(C1)/C(=C/c1ccncc1)C2 (stereo not given),3.52% (inactive)
18,O=C(NCc1cccs1)C1CCCN(S(=O)(=O)c2ccc([N+](=O)[O-])cc2)C1 (stereo not given),1.56% (inactive)
19,Fc1cccc(Cc2c(-c3cccc(Cl)c3)nc3ccc(Br)cn23)c1,48.3% (active)
20,CN[C@H]1C[C@H]2c3cc(N4CCOCC4)ccc3CCN2C[C@H]1[C@H](C)O,0.53% (inactive)
21,COC(=O)c1ccc2nc(-c3ccc(OC)c(OC)c3)c(Cc3ccccc3)n2c1,9.92% (inactive)
22,CCN(CC(=O)NCc1cccs1)C(=O)c1cccc(S(=O)(=O)Nc2ccccc2OC)c1,-2.88% (inactive)
23,O=C(Nc1ccccc1C(=O)O)c1ccc(N2C(=O)C3CC=CCC3C2=O)cc1 (stereo not given),13.8% (inactive)
24,C=CCN1C(=O)[C@@H](CC(=O)NCCCOCCCC)[C@]2(C(=O)OCC)CCCCC/C=C/12,0.69% (inactive)
25,CC(=O)c1ccc(NC(=O)c2cc(-c3cccs3)on2)cc1,-1.84% (inactive)
26,COC(=O)[C@]12C[C@H](CC(=O)NCc3ccccc3)C(=O)N(CCc3ccc(OC)c(OC)c3)C1=C[C@H](C(C)(C)C)O[C@@H]2C,-2.21% (inactive)
27,N#Cc1cccc(C(=O)NCC2CCN(C(=O)C(=O)c3cc4ccccc4o3)CC2)c1,2.89% (inactive)

row,SMILES,inhibition
1,C#Cc1ccc(NC(=O)C2(C)CCN2C(=O)Cc2ccc(-c3ccccc3)cc2)cc1 (stereo not given),9.25% (inactive)
2,O=C(CNS(=O)(=O)c1ccccc1F)N1CCN(c2ccccn2)CC1,-0.14% (inactive)
3,CC(C)(C)OC(=O)NCc1cc(F)ccc1/C=C/S(=O)(=O)NCCc1ccccc1,-0.33% (inactive)
4,COc1cccc(CSc2nnc(-c3cccnc3)n2Cc2ccccc2)c1,3.2% (inactive)
5,C=C(C)C#CC(Cc1ccccc1)N(CC1CC1)/C(N)=N/C(=O)OCc1ccccc1 (stereo not given),0.56% (inactive)
6,Cc1cc(NS(=O)(=O)c2ccc(NC(=O)CSc3nnc(SCc4ccc(F)cc4)s3)cc2)nc(C)n1,43.9% (active)
7,Cc1ccc(-n2c(SCC(=O)Nc3ccc4c(c3)OCO4)nnc2-c2ccccn2)cc1,-1.61% (inactive)
8,COC(=O)C1CN(CCc2ccccc2)CCS(=O)(=O)N1Cc1ccc(F)cc1 (stereo not given),5.69% (inactive)
9,COc1ccc(-c2csc3ncnc(N4CCN(S(=O)(=O)c5cccc(F)c5)CC4)c23)cc1,3.79% (inactive)
10,CCc1ccccc1NC(=O)CSc1nnc(-c2cccs2)o1,-0.17% (inactive)
11,CC(=O)O[C@H]1CC[C@@]2(C)[C@@H](CC[C@@H]3[C@@H]2CC[C@]2(C)[C@@H](C(C)(C)O)C[C@@H]32)C1,5.36% (inactive)
12,Cc1noc(C)c1C(=O)N1CCC1(C)C(=O)NS(=O)(=O)c1ccc(C#N)cc1 (stereo not given),0.97% (inactive)
13,CC(C)c1nc(SCC(=O)Nc2cccc(C(=O)O)c2)c2c3c(sc2n1)CCCC3,69.3% (active)
14,C/C(CC(=O)Nc1cccc(C(F)(F)F)c1)=N\NC(=O)C(=O)NCC(C)C,-2.81% (inactive)
15,Cc1ccc(C(=O)Oc2coc(CSc3nnc(NC(=O)c4cccs4)s3)cc2=O)cc1C,68.7% (active)
16,CCC(CO)Nc1cccc2c1S(=O)(=O)N(Cc1cn(Cc3ccccc3C(F)(F)F)nn1)Cc1ccccc1O2 (stereo not given),7.47% (inactive)
17,CCOC(=O)C1=C(C)NC2=C(C(=O)CC(C)(C)C2)C1c1ccc2c(c1)OCO2 (stereo not given),1.3% (inactive)
18,COc1ccc(CNC(=O)COC(=O)C2=Cc3ccccc3OC2)cc1,78.9% (active)
19,Cc1nnc(SCC(=O)Nc2ccc(S(=O)(=O)Nc3ccc(Cl)nn3)cc2)s1,16.9% (inactive)
20,COc1ccc(S(=O)(=O)/N=C2\C=C(NS(=O)(=O)c3ccccc3)C(=O)c3ccccc32)cc1,63.6% (active)
21,Cc1cccc(OCC(=O)Nc2ccc(C(=O)O)cc2NC(=O)COc2cccc(C)c2)c1,50.5% (active)
22,N#Cc1c(-c2ccc(F)cc2)cc(C2CC2)nc1SCC(=O)c1cccs1,1.58% (inactive)
23,Oc1ccc(-c2[nH]ncc2-c2nc3ccccc3s2)c(O)c1,34.9% (active)
24,COc1ccccc1C(=O)Nn1cnnc1,-5.43% (inactive)
25,Cc1ccc(C(=O)O)cc1-c1ccc(/C=C2\SC(=O)N(CC(=O)Nc3ccc4c(c3)OCO4)C2=O)o1,56% (active)
26,C=C(C)C1CC23C(=O)C4(C(=O)c5ccccc5)C[C@@]5(C)CCC(CC2C1(C)C)(C4=O)C35OC (stereo not given in full),8.07% (inactive)
27,COc1ccc(CNS(=O)(=O)c2cc(-c3cc(C)no3)ccc2C(C)C)cc1,1.21% (inactive)

row,SMILES,inhibition
1,Cc1ccc(NC(=S)NNC(=O)CSc2nnc(SCc3ccccc3Cl)s2)cc1,47.2% (active)
2,COc1ccc(CC(N)c2csc(NC(=O)Nc3ccc(C(C)C)cc3)n2)cc1 (stereo not given),30.9% (inactive)
3,CC(=O)c1ccc(Nc2nc(C(N)c3ccccc3)cs2)cc1 (stereo not given),6.98% (inactive)
4,Cc1c(C(=O)Nc2cccc(Cl)c2)cn2c(nc3ccccc32)c1C#N,0.68% (inactive)
5,CCOC(=O)N1CCN(C(=O)C[C@H]2C[C@@]3(C(=O)OC)C(=C[C@H](C(C)(C)C)O[C@@H]3C)N(Cc3ccc(Cl)cc3Cl)C2=O)CC1,7.87% (inactive)
6,Cc1cc(C(=O)Nc2ccc(C)c(S(=O)(=O)N3CCOCC3)c2)c2ccccc2n1,5.4% (inactive)
7,CCCc1nc2c([nH]1)C(c1cccnc1)C(C#N)=C(N)O2 (stereo not given),0.75% (inactive)
8,COc1ccc(OC)c(NC(=O)CSc2nc(N)c(-c3ccccc3)c(=O)[nH]2)c1,4.81% (inactive)
9,CC(=O)C1=C(C)N(Cc2ccccc2)C(=S)NC1c1cccc(Br)c1 (stereo not given),3.69% (inactive)
10,O=S(=O)(Nc1ccc(OC(F)(F)F)cc1)c1cccc2nonc12,3.85% (inactive)
11,COC(=O)c1ccccc1-n1cc(COC(=O)NCCc2ccccc2)nn1,1.18% (inactive)
12,Cc1ccc(C)c(-n2c(SCC(=O)O)nc3sc4c(c3c2=O)CCCC4)c1,27.1% (inactive)
13,CCOc1ccc(/C=C/C(=O)N(CC)CC(=O)NCc2cccs2)cc1OC,-8.5% (inactive)
14,O=C(Nc1cccc(Cl)c1)OC1CC2CC1[C@H]1CCCCN1[C@H]2Cc1ccccc1 (stereo not given in full),7.48% (inactive)
15,COc1cc(/C=C/C(=O)OCC(=O)NC(=O)NCc2ccccc2)ccc1OCC#N,-3.56% (inactive)
16,COc1ccc(NC(=O)c2cn(-c3ccccc3)nc2SC)cc1,5.53% (inactive)
17,COc1ccc(OCCCC(=O)Nc2nnc(C3CCCO3)s2)cc1 (stereo not given),-2.42% (inactive)
18,O=C(O)c1ccc(/C=C2\SC(=S)N(NC(=O)c3ccc(Br)cc3)C2=O)cc1,34.9% (active)
19,O=C(CCn1nnc2ccccc2c1=O)N[C@@H](Cc1c[nH]c2ccccc12)C(=O)O,2.19% (inactive)
20,CCCc1cc(=O)[nH]c(SCC(=O)Nc2ccc(S(=O)(=O)N3CCCC3)cc2)n1,15.7% (inactive)
21,O=C(Nc1nc(-c2ccco2)c(-c2ccco2)s1)c1ccco1,70.5% (active)
22,Cc1noc(C)c1NC(=O)Nc1ccc2c(c1)C(=O)N([C@H](C)CO)C[C@H](C)[C@H](CN(C)Cc1ccncc1)OCCCC[C@@H](C)O2,6.45% (inactive)
23,CCOC(=O)C1=C(O)/C(=C/c2cc(C)n(-c3ccccc3)c2C)N=C1C,8.38% (inactive)
24,O=C1Nc2ccccc2OC1CC(=O)N1CCCCCCC1 (stereo not given),4.22% (inactive)
25,Nc1[nH]c(=S)nc2nc(-c3ccccc3)c(-c3ccccc3)nc12,41.4% (active)
26,Cc1ccc(-n2c(SCC(=O)Nc3ccc(S(=O)(=O)Nc4nccs4)cc3)nnc2-c2ccccn2)cc1,69.8% (active)
